{"source": "PubChem BioAssay (NCATS)", "key": {"[1]": {"target": "ATP-dependent 6-phosphofructokinase (Trypanosoma brucei brucei) (UniProt O15648)", "sequence (O15648 whole entry, looked up)": "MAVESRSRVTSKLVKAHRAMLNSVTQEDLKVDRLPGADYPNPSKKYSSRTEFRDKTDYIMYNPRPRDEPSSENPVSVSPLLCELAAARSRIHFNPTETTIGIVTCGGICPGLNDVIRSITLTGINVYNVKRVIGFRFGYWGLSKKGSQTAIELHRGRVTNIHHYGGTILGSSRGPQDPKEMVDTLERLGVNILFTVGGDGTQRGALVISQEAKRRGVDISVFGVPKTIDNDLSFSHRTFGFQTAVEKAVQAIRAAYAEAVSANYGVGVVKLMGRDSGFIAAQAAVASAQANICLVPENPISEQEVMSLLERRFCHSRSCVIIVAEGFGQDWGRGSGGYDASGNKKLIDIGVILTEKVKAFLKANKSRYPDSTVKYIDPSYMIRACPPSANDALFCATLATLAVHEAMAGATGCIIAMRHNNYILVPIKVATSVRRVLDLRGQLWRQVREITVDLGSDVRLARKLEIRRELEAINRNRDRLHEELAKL", "test": "qHTS Assay to Find Inhibitors of T. brucei phosphofructokinase: hit validation (AID 492961);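 note: luminescence reports ADP formed as PFK phosphorylates fructose-6-phosphate with ATP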", "in_short": "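PFK 1.25 nM, F6P 0.5 mM, ATP 0.1 mM, MgCl2 5 mM, 0.1 M TEA pH 8.0, Tween20 0.01%, BSA 0.1%; 45 min RT. ADP-Glo two-step detection, luminescence. qHTS titration; curve fitting with curve-class categorization.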"}, "[2]": {"target": "Ubiquitin carboxyl-terminal hydrolase 1 (Homo sapiens) (UniProt O94782)", "sequence (O94782 whole entry, looked up)": "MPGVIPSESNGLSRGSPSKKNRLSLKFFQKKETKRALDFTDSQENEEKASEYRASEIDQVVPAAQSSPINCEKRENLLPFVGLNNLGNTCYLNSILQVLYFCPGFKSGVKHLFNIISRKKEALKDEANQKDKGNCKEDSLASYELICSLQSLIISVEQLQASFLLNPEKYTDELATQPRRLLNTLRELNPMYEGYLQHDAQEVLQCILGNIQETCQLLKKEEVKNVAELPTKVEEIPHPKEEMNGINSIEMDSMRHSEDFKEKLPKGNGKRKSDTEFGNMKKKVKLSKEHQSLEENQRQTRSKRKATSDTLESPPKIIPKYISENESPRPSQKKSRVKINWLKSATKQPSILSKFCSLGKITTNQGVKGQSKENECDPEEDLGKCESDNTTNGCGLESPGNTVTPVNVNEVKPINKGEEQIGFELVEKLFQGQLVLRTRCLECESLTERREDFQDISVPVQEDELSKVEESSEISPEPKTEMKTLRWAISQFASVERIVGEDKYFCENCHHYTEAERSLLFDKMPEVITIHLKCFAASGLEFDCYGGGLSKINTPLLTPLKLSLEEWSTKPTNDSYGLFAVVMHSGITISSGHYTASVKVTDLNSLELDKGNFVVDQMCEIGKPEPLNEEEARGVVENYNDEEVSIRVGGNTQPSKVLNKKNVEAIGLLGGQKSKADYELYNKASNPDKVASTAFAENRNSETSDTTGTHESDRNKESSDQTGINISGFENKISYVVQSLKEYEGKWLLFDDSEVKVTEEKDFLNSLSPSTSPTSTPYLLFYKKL", "test": "Inhibitors of USP1/UAF1: Pilot qHTS (AID 504865);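 note: rhodamine fluorescence freed from ubiquitin-rhodamine substrate followed over time; top concentration of the series differs between compounds; nearly all actives have a fitted effect of over 35% in size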", "in_short": "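Deubiquitinase activity followed as kinetic rhodamine fluorescence release from 150 nM Ub-Rho. 1 nM USP1/UAF1 with compound, after 15 min room-temperature preincubation, in HEPES pH 7.8 buffer containing TCEP, EDTA, BSA and Tween-20.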"}, "[3]": {"target": "Luciferin 4-monooxygenase (Photinus pyralis) (UniProt P08659)", "sequence (P08659 whole entry, looked up)": "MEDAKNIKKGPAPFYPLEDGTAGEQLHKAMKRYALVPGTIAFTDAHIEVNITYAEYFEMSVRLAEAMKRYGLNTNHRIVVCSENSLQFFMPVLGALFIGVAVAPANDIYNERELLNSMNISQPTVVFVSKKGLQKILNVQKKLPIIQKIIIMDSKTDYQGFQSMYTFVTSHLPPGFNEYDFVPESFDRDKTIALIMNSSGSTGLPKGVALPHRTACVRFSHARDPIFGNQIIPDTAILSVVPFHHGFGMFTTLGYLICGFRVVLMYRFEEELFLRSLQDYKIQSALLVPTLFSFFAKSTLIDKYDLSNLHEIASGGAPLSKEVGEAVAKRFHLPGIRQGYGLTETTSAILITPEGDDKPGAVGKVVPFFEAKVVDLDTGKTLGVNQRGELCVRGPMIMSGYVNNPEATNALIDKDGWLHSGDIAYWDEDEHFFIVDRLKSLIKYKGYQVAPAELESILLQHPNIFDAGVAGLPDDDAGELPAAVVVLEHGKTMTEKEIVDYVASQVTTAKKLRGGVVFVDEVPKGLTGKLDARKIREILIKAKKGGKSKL", "test": "Biochemical firefly luciferase enzyme assay for NPC (AID 624030); note: nearly all actives have a fitted effect of over 70% in size", "in_short": "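Counter-screen for direct inhibition of the luciferase enzyme by approved-drug library compounds, run at 10 nM enzyme in 50 mM Tris acetate (final). Luminescence was read within 5 min of enzyme-buffer addition and normalized to PTC124 versus DMSO (0%).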"}, "[4]": {"test": "S16 Schwann cell PMP22 intronic element firefly luciferase assay (AID 624032); note: nearly all actives have a fitted effect of over 30% in size", "in_short": "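Rat S16 Schwann cells stably carrying a PMP22 intronic element-driven Fluc reporter were seeded overnight, then exposed to compounds for 24 h at 37 °C. Luminescence was normalized to PTC124 (positive control) and DMSO (0% activity).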"}, "[5]": {"test": "S16 Schwann cell PMP22 intronic element beta-lactamase assay (AID 624044; calls by dose curve; note: nearly all actives have a fitted effect of over 15% in size)", "in_short": "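Rat S16 Schwann cells with beta-Lac driven by a PMP22 intronic element, compound-treated 24 h at 37 °C. LiveBLAzer FRET B/G read: 460 nm normalized to potassium clavulanate vs DMSO; 535 nm FRET as viability; concentration-effect curves classified.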"}, "Furin (Homo sapiens)": {"target": "Furin (Homo sapiens) (UniProt P09958)", "sequence (P09958 whole entry, looked up)": "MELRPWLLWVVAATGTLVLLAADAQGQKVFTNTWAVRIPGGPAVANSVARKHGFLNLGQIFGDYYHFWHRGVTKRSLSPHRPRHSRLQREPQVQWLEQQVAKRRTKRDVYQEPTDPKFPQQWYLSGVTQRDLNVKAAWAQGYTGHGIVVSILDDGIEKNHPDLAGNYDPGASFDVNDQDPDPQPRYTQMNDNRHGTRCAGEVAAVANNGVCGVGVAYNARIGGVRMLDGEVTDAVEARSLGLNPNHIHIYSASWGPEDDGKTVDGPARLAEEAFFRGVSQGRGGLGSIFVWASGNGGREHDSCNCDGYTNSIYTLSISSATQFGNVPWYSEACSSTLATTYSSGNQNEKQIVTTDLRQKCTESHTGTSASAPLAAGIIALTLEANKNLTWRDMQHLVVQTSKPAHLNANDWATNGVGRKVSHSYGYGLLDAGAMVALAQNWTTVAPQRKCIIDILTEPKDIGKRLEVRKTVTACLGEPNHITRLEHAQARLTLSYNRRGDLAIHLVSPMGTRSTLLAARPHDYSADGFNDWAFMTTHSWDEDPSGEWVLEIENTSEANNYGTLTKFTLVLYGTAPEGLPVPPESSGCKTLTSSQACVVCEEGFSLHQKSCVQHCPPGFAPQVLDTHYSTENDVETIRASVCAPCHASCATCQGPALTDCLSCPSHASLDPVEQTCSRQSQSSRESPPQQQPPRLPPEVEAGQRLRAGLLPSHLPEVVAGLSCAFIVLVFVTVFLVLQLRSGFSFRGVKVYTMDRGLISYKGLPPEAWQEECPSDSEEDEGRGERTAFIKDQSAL", "test": "Furin counterscreen qHTS for Zika virus inhibitors (AID 1347149);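 note: purified recombinant full-length human furin enzyme at 5 nM; fluorescence gain from furin cutting a BOC-RVRR-AMC peptide substrate over 15 min; top concentration of the series differs between compounds; nearly all actives have a fitted effect of over 70% in size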", "in_short": "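Fluorogenic cleavage of BOC-RVRR-AMC (2 microM final, Km ~15 µM) was monitored (ex 340, em 450 nm) at 37C after 15 min RT preincubation of 5 nM furin with compounds in HEPES pH 7.0 buffer with CaCl2 and Triton X-100. Percent inhibition was fitted to a 4-parameter Hill curve.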"}, "[6]": {"test": "HepG2 cells viability qHTS for Zika virus inhibitors (AID 1347168)", "in_short": "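Counter-screen for cytotoxicity of hits from NS2B-NS3 protease qHTS. Overnight-attached cells (2.5 x 10^5 cells/mL, DMEM/4% FBS) were dosed in titration, incubated 24 to 48 hours, then assayed by CellTiter Glo.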"}, "[7]": {"test": "Primary qHTS for inhibitors of SARS-S pseudo-typed particle cell entry (AID 1479145; calls by dose curve; note: nearly all actives have a fitted effect of over 45% in size)"}, "[8]": {"test": "Primary qHTS for inhibitors of MERS-S pseudo-typed particle cell entry (AID 1479149; calls by dose curve; note: nearly all actives have a fitted effect of over 60% in size)"}, "[9]": {"test": "Primary qHTS to identify inhibitors of SARS-CoV-2 cell entry (AID 1645846; calls by dose curve; note: nearly all actives have a fitted effect of over 45% in size)", "conditions": "activity change, negative = inhibition: at 57.1 µM (top of the series) unless noted", "in_short": "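Entry measured by luciferase signal 48 h after adding SARS-CoV-2-S pseudotyped MLV particles to HEK293-ACE2 cells preincubated 1 h with compounds. Normalisation: bald particles and spike particles.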"}, "[10]": {"target": "Glutathione peroxidase 1 (Homo sapiens) (UniProt P07203)", "sequence (P07203 whole entry, looked up)": "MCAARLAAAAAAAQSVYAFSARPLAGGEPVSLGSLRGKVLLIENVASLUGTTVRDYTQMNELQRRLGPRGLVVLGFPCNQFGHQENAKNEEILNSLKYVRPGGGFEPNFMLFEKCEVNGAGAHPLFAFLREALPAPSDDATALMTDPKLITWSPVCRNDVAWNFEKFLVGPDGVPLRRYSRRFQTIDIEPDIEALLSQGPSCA", "test": "Primary qHTS Assay for Inhibitors of Recombinant Selenoprotein Glutathione Peroxidase 1 (GPX1) (AID 1845191); note: nearly all actives have a fitted effect of over 65% in size", "in_short": "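Recombinant GPX1 (10 nM final) was preincubated with compound for 30 min at room temperature, then reacted with 1 mM GSH, 0.5 mM CHP, 0.5 mM NADPH and 100 nM glutathione reductase; NADPH fluorescence (340/450 nm) was read at 0 and 15 min.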"}, "[11]": {"target": "Phospholipid hydroperoxide glutathione peroxidase GPX4 (Homo sapiens) (UniProt P36969)", "sequence (P36969 whole entry, looked up)": "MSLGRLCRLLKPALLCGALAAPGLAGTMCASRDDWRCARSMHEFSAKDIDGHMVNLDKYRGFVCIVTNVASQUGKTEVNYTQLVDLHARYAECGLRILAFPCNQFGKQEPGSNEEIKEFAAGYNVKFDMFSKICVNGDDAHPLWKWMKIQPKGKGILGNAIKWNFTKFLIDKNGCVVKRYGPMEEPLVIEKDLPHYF", "test": "Primary qHTS Assay for Inhibitors of Recombinant Selenoprotein Glutathione Peroxidase 4 (GPX4) (AID 1845192); note: nearly all actives have a fitted effect of over 65% in size", "in_short": "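GR-coupled readout: 100 nM GR, 1 mM GSH, 0.5 mM NADPH; NADPH fluorescence (ex 340/em 450 nm) read at t=0 and after 15 min RT. GPX4 200 nM, preincubated 30 min with compound; substrate 0.5 mM CHP.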"}, "3D7": {"tested_on": "3D7", "test": "qHTS profiling for inhibitors of Plasmodium falciparum proliferation (AID 504749); note: nearly all actives have a fitted effect of over 60% in size", "conditions": "P. falciparum in erythrocytes, SYBR Green DNA, 72 h; series mostly up to 28.7 µM", "in_short": "(§1)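 Parasite proliferation within erythrocytes, 72 h exposure. Endpoint: SYBR Green I fluorescence after overnight lysis at room temperature. Controls: 0.29 uM artemisinin, DMSO.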"}, "AA1029": {"tested_on": "AA1029", "test": "qHTS profiling for inhibitors of Plasmodium falciparum proliferation (AID 504749)", "conditions": "P. falciparum in erythrocytes, SYBR Green DNA, 72 h; series mostly up to 28.7 µM", "in_short": "as §1"}, "AS120": {"tested_on": "AS120", "test": "qHTS profiling for inhibitors of Plasmodium falciparum proliferation (AID 504749)", "conditions": "P. falciparum in erythrocytes, SYBR Green DNA, 72 h; series mostly up to 28.7 µM", "in_short": "as §1"}, "ATS189": {"tested_on": "ATS189", "test": "qHTS profiling for inhibitors of Plasmodium falciparum proliferation (AID 504749)", "conditions": "P. falciparum in erythrocytes, SYBR Green DNA, 72 h; series mostly up to 28.7 µM", "in_short": "as §1"}, "ATS95": {"tested_on": "ATS95", "test": "qHTS profiling for inhibitors of Plasmodium falciparum proliferation (AID 504749)", "conditions": "P. falciparum in erythrocytes, SYBR Green DNA, 72 h; series mostly up to 28.7 µM", "in_short": "as §1"}, "C2A": {"tested_on": "C2A", "test": "qHTS profiling for inhibitors of Plasmodium falciparum proliferation (AID 504749)", "conditions": "P. falciparum in erythrocytes, SYBR Green DNA, 72 h; series mostly up to 28.7 µM", "in_short": "as §1"}, "CP185": {"tested_on": "CP185", "test": "qHTS profiling for inhibitors of Plasmodium falciparum proliferation (AID 504749)", "conditions": "P. falciparum in erythrocytes, SYBR Green DNA, 72 h; series mostly up to 28.7 µM", "in_short": "as §1"}, "CP191": {"tested_on": "CP191", "test": "qHTS profiling for inhibitors of Plasmodium falciparum proliferation (AID 504749)", "conditions": "P. falciparum in erythrocytes, SYBR Green DNA, 72 h; series mostly up to 28.7 µM", "in_short": "as §1"}, "CP192": {"tested_on": "CP192", "test": "qHTS profiling for inhibitors of Plasmodium falciparum proliferation (AID 504749)", "conditions": "P. falciparum in erythrocytes, SYBR Green DNA, 72 h; series mostly up to 28.7 µM", "in_short": "as §1"}, "CP194": {"tested_on": "CP194", "test": "qHTS profiling for inhibitors of Plasmodium falciparum proliferation (AID 504749)", "conditions": "P. falciparum in erythrocytes, SYBR Green DNA, 72 h; series mostly up to 28.7 µM", "in_short": "as §1"}, "CP201": {"tested_on": "CP201", "test": "qHTS profiling for inhibitors of Plasmodium falciparum proliferation (AID 504749)", "conditions": "P. falciparum in erythrocytes, SYBR Green DNA, 72 h; series mostly up to 28.7 µM", "in_short": "as §1"}, "CP203": {"tested_on": "CP203", "test": "qHTS profiling for inhibitors of Plasmodium falciparum proliferation (AID 504749)", "conditions": "P. falciparum in erythrocytes, SYBR Green DNA, 72 h; series mostly up to 28.7 µM", "in_short": "as §1"}, "CP211": {"tested_on": "CP211", "test": "qHTS profiling for inhibitors of Plasmodium falciparum proliferation (AID 504749)", "conditions": "P. falciparum in erythrocytes, SYBR Green DNA, 72 h; series mostly up to 28.7 µM", "in_short": "as §1"}, "CP215": {"tested_on": "CP215", "test": "qHTS profiling for inhibitors of Plasmodium falciparum proliferation (AID 504749)", "conditions": "P. falciparum in erythrocytes, SYBR Green DNA, 72 h; series mostly up to 28.7 µM", "in_short": "as §1"}, "CP217": {"tested_on": "CP217", "test": "qHTS profiling for inhibitors of Plasmodium falciparum proliferation (AID 504749)", "conditions": "P. falciparum in erythrocytes, SYBR Green DNA, 72 h; series mostly up to 28.7 µM", "in_short": "as §1"}, "CP237": {"tested_on": "CP237", "test": "qHTS profiling for inhibitors of Plasmodium falciparum proliferation (AID 504749)", "conditions": "P. falciparum in erythrocytes, SYBR Green DNA, 72 h; series mostly up to 28.7 µM", "in_short": "as §1"}, "CP238": {"tested_on": "CP238", "test": "qHTS profiling for inhibitors of Plasmodium falciparum proliferation (AID 504749)", "conditions": "P. falciparum in erythrocytes, SYBR Green DNA, 72 h; series mostly up to 28.7 µM", "in_short": "as §1"}, "CP247": {"tested_on": "CP247", "test": "qHTS profiling for inhibitors of Plasmodium falciparum proliferation (AID 504749)", "conditions": "P. falciparum in erythrocytes, SYBR Green DNA, 72 h; series mostly up to 28.7 µM", "in_short": "as §1"}, "CP250": {"tested_on": "CP250", "test": "qHTS profiling for inhibitors of Plasmodium falciparum proliferation (AID 504749)", "conditions": "P. falciparum in erythrocytes, SYBR Green DNA, 72 h; series mostly up to 28.7 µM", "in_short": "as §1"}}, "note": "Results filed as inconclusive are left out. Where a call stands in place of a potency, no number is given. The source made the active and inactive calls. Unless noted, calls come from the whole dose curve; as a rule, active = well fitted curve in the direction sought with a large enough effect; inconclusive = small, poorly fitted or top-dose-only effect, or another doubt; inactive = no such curve, though single readings can be large; an effect the other way counts as inactive or inconclusive."}
{"smiles": "CO[C@H]1[C@@H](O)CC(OC2[C@@H](O)CC(OC3[C@@H](O)C[C@H](OC4CC[C@@]5(C)C(CCC6C5CC(O)[C@]5(C)[C@H](C7=CC(=O)OC7)CCC65O)C4)O[C@@H]3C)O[C@@H]2C)O[C@@H]1C", "note": "(stereo partly specified)", "values": [{"measurement": "Potency", "setting": "[1]", "value": "inactive"}, {"measurement": "Potency", "setting": "[2]", "value": "inactive"}, {"measurement": "Potency", "setting": "[3]", "value": "inactive"}, {"measurement": "Potency", "setting": "[4]", "value": "inactive"}, {"measurement": "Potency", "setting": "[5]", "value": "inactive"}, {"measurement": "Potency", "setting": "Furin (Homo sapiens)", "value": "inactive"}, {"measurement": "Potency", "setting": "[6]", "value": "inactive"}, {"measurement": "Potency", "setting": "[7]", "value": "inactive"}, {"measurement": "Potency", "setting": "[8]", "value": "inactive"}, {"measurement": "activity change, negative = inhibition", "setting": "[9]", "value": "-97.7% [at 114 µM]"}, {"measurement": "Potency", "setting": "[10]", "value": "inactive"}, {"measurement": "Potency", "setting": "[11]", "value": "inactive"}, {"measurement": "Potency", "setting": "3D7", "value": "inactive"}, {"measurement": "Potency", "setting": "AA1029", "value": "inactive"}, {"measurement": "Potency", "setting": "AS120", "value": "inactive"}, {"measurement": "Potency", "setting": "ATS189", "value": "inactive"}, {"measurement": "Potency", "setting": "ATS95", "value": "inactive"}, {"measurement": "Potency", "setting": "C2A", "value": "inactive"}, {"measurement": "Potency", "setting": "CP185", "value": "inactive"}, {"measurement": "Potency", "setting": "CP191", "value": "inactive"}, {"measurement": "Potency", "setting": "CP192", "value": "inactive"}, {"measurement": "Potency", "setting": "CP194", "value": "inactive"}, {"measurement": "Potency", "setting": "CP201", "value": "inactive"}, {"measurement": "Potency", "setting": "CP203", "value": "inactive"}, {"measurement": "Potency", "setting": "CP211", "value": "inactive"}, {"measurement": "Potency", "setting": "CP215", "value": "inactive"}, {"measurement": "Potency", "setting": "CP217", "value": "inactive"}, {"measurement": "Potency", "setting": "CP237", "value": "inactive"}, {"measurement": "Potency", "setting": "CP238", "value": "inactive"}, {"measurement": "Potency", "setting": "CP247", "value": "inactive"}, {"measurement": "Potency", "setting": "CP250", "value": "inactive"}]}
